# Compound activity from PubChem BioAssay.
# RecA intein inh: Mtb RecA intein splicing inhibition; hit rate 0.75% among 290,000; P9WHJ3; AID 2221; inhibition, % (test concentration not listed); cell-free RecA intein splicing, fluorescence; in the data active means inhibition above about 30%; inconclusive means no clear call, values can overlap the other calls;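 further: 0% = vehicle wells and 100% = reference inhibitor control wells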
# Target sequence (P9WHJ3 whole entry, looked up): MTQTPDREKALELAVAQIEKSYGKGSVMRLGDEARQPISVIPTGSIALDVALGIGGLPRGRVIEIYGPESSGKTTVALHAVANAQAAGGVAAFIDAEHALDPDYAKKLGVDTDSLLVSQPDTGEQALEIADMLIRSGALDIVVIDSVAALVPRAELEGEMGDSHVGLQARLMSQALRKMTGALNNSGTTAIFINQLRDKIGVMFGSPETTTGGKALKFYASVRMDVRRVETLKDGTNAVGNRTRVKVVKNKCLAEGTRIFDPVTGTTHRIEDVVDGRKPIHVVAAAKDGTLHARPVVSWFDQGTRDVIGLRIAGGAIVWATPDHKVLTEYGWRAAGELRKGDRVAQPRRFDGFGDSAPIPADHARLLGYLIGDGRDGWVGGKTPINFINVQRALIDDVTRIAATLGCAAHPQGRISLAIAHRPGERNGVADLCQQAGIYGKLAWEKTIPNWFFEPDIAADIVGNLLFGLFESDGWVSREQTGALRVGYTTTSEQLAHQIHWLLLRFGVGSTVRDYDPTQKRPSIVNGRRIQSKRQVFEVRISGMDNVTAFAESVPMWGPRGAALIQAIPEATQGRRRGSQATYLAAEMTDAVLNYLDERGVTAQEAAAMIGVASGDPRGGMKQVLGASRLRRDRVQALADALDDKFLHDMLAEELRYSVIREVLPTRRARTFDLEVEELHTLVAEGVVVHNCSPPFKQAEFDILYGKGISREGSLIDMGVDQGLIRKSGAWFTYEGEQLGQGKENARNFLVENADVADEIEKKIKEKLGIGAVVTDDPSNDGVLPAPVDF
# SSB-PriA inh: blocks PriA binding to SSB C-terminal tail; AlphaScreen SSBct-PriA binding, biotinylated peptide; inhibition, % at 33 µM; hit rate 0.6% among 430,000; AID 1272365; in the data active means inhibition mostly above about 37%, no sharp cut-off; inactive means mostly below about 20%;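 further: plate controls were negative control peptide for no effect and reference peptide for full effect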
# BJeLR lethal: kills HRASV12-expressing BJeLR cells | inhibition, % (concentration not given with the values) | AID 1554 | hit rate 0.17% among 300,000 | BJeLR (HRASV12) viability, CellTiter-Glo ATP luminescence, 48 h; in the data active means inhibition above about 50%; inconclusive means no clear call, values can overlap the other calls
# PrP 5UTR inh: inhibition of PrP 5' UTR reporter expression | cell-based PrP 5' UTR mRNA reporter, plate reader | inhibition, % (no concentration beside the values) | hit rate 0.35% among 340,000 | AID 488862; in the data active means inhibition above about 52%; further: 0 = median of the neutral control wells
# PfHsp40 yeast: rescue of PfHsp40-mediated yeast toxicity | S. cerevisiae expressing PfHsp40, growth rescue, ATP luminescence | growth rescue, % at 12.5 µM | hit rate 0.68% among 340,000; in the data active means growth rescue above about 28%, passing the limit was not always enough; inconclusive means no clear call, values can overlap the other calls;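 further: yeast W303a lacking pdr1 and pdr3 grown in galactose medium; growth measured after three days at 30 °C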
# PrPC TRFRET: inhibitors of human cell surface prion protein PrPC. inhibition, % at 13.8 µM. P04156. TR-FRET read-out. hit rate 0.43% among 370,000; in the data active means inhibition above about 24%; further: 0% = median of the test wells and 100% = reference compound wells
# Starred values were filed as active, the others as inactive; ? = inconclusive; / = no result given; + = active, no number; ! = a repeat was not active. Shown are actives, neighbours in structure and some others; about 1.9% of the full set was active somewhere.
SMILES,RecA intein inh,SSB-PriA inh,BJeLR lethal,PrP 5UTR inh,PfHsp40 yeast,PrPC TRFRET
Cc1ccc2[nH]c(-c3cccc(F)c3)cc(=O)c2c1,0.1,1.9,33.4,60.0*,-1.7,0.8
O=C(NCc1cccc2ccccc12)N(CCc1cccs1)Cc1ccoc1,/,6.0,/,/,/,/
Cc1c(-c2ccccc2)c(=O)oc2cc(OC(=O)C3CC3)ccc12,/,-13.0,/,/,/,/
O=C(NCCCn1ccnc1)C(=O)NCC1OCCN1S(=O)(=O)c1ccc2c(c1)OCCO2 (stereo not drawn),-1.2,23.0*!,-0.9,-1.3,-1.9,-6.7
COCCn1nnn(-c2ccc(NC(=O)c3cnccn3)cc2)c1=O,/,3.0,/,/,/,/
O=S(=O)(c1c(F)cccc1F)N(CCc1ccc(F)cc1)C[C@@H](O)COCc1ccccc1,/,-18.0,/,0.9,114.4*,8.1
COc1ccc2ccccc2c1C=C1C(=O)N(C)C(=O)N(C)C1=O,/,-4.0,/,/,/,/
O=C(Oc1cccc(-n2cnnn2)c1)c1ccco1,43.0*,-8.4,-0.2,-23.5,0.6,-4.5
CCOc1ccc(-c2cc(C(=O)NN=Cc3cccnc3)c3ccccc3n2)cc1,/,-9.2,/,/,/,/
Cc1cccc(OCC(=O)Nc2ccc3nc(C)sc3c2)c1,-0.9,-2.2,3.5,-27.8,-1.1,3.2
COc1ccc(-c2cc(-c3ccc(C)c(C)c3)nc(SCC(=O)N3CCOCC3)c2C#N)cc1,/,-12.0,/,/,/,/
COc1ccc(CCN2C(=O)C=CC2=O)cc1OC,/,3.0,/,-34.7,137.9*,-1.7
Nc1ccn(Cc2ccccc2)n1,-1.9,-9.7,-0.2,-0.4,0.8,-2.3
O=C(CN1CC(=O)Oc2ccccc21)OCC(=O)c1cccc(Br)c1,0.4,77.2*,-18.8,-14.4,-0.4,/
CN(C)CCOc1ccc(C(C)(C)c2ccccc2)cc1,3.2,-0.7,0.5,-31.6,-0.3,0.3
COc1ccc2nc(N(CCN(C)C)C(=O)c3ccc(C(=O)c4ccccc4)cc3)sc2c1,2.6,49.8*,4.6,-16.2,-0.2,-3.4
O=C(NCCCn1ccnc1)C(=O)NCC1OCCN1S(=O)(=O)c1ccc([N+](=O)[O-])cc1 (stereo not drawn),/,80.0*,/,/,/,/
O=C(NCCn1ccnc1-c1ncccn1)c1ccc(S(=O)(=O)N2CCOCC2)cc1,/,92.0*,/,/,/,/
O=C(O)CCCNc1cc(N2CCN(C(=O)c3ccco3)CC2)c2noc3c2c1C(=O)c1ccccc1-3,-5.7,40.6*,2.0,-3.4,-1.0,-76.1
Cc1[nH]n(C(N)=S)c(=O)c1C(c1ccccc1)C(C#N)C#N (stereo not drawn),43.2*,-4.2,-3.9,-8.8,6.6,0.8
Cc1cc(C)cc(C(=O)Nc2nnc(N=Cc3ccc(Br)s3)s2)c1,/,71.0*,/,/,/,/
O=C(COc1ccc2ccccc2c1)NN=Cc1ccccn1,/,-5.6,/,/,/,/
COc1ccc2c(c1OC)c(=O)n1c3ccc(OC(C)C(=O)NCCN4CCOCC4)cc3c3ccnc2c31 (stereo not drawn),-174.2,11.6,7.8,-30.3,0.0,-20.0
O=C(CSc1cccc2cccnc12)n1c2ccccc2c2ccccc21,/,73.2*,/,/,/,/
CCc1ccc2nc(N(CCCN(C)C)C(=O)c3ccc(C(=O)c4ccccc4)cc3)sc2c1,10.2,47.0*!,-0.6,-4.9,-1.6,-19.6
SMILES,RecA intein inh,SSB-PriA inh,BJeLR lethal,PrP 5UTR inh,PfHsp40 yeast,PrPC TRFRET
COc1cc(/C=C/C(=O)O)ccc1O,-3.3,-5.6,-2.9,-4.7,-1.4,-1.9
CCc1ccc(N/C(SC)=C(/C#N)C(N)=O)cc1,2.1,-3.9,-1.2,-8.0,-0.2,/
c1ccc(-c2nc(-c3ccccn3)nc(-c3ccccn3)n2)nc1,-2.2,-12.2,-1.3,-0.2,19.2,-1.3
O=C(CN1CCN(Cc2ccc3c(c2)OCO3)CC1)Nc1ccc(F)cc1,1.3,-1.2,5.6,0.7,-0.4,-8.1
CCN(CC)c1ccc(/C=N/NC(=O)c2ccco2)c(O)c1,-95.1,/,57.8*,-42.5,-1.2,23.3
CCN(CC)CCN(C(=O)c1ccc(C(=O)c2ccccc2)cc1)c1nc2c(OC)ccc(OC)c2s1,/,49.0*,/,/,/,/
CCCCS(=O)(=O)N1CCN(CC(=O)c2cccs2)CC1,/,-15.0,/,/,/,/
O=C(Nc1nnc(-c2ccno2)o1)C1COc2ccccc2O1 (stereo not drawn),/,21.0,/,/,/,/
CCCOc1ccc(C(=O)NNC(=S)NC(=O)c2ccco2)cc1,3.6,1.6,12.0,-26.1,108.1*,7.1
O=C(Cn1nc2ncccn2c1=O)NCc1ccc(F)cc1,/,10.0,/,/,/,/
COc1ccc(Br)c(C(=O)NCC2(OC)Cc3ccccc3C2)c1,/,-17.0,/,/,/,/
CCCCCCCn1c(NC(=O)CC)nc2ccccc21,9.1,-18.9,-4.5,11.0,93.1*,3.0
O=C1NN(c2ccc(F)c(Cl)c2)C(=O)/C1=C\c1cccc(OC(=O)c2cccs2)c1,21.6,-8.9,8.6,-9.6,85.4*,9.0
Cn1nc(CNC(=O)Cc2cccs2)cc1-c1ccco1,/,0.0,/,/,/,/
O=C(Nc1ccc(Br)c(C(F)(F)F)c1)c1ccccc1,18.0,-47.3,-12.8,-47.2,644.4*,11.8
Cn1cccc1-c1cc(C(=O)NN=Cc2ccccc2Cl)[nH]n1,/,39.9*,/,/,/,/
CC(C)(C)OC(=O)NCCCCCNC(=O)c1nc[nH]c1C(=O)NCCCCCNC(=O)OC(C)(C)C,/,-6.1,/,-0.1,44.9*,5.5
COc1ccc(CCC(=O)NC(C)C)cc1,-0.5,26.8,-12.6,-23.9,39.1*,4.5
COC(=O)c1cc(S(=O)(=O)N2CCOCC2)c(Cl)cc1N1CCOCC1,/,-8.2,-4.4,-32.5,-0.6,-1.4
COC(=O)c1ccc(NC(=O)Cc2c(C)nc(SC(C)c3ccccc3)[nH]c2=O)cc1 (stereo not drawn),/,-10.0,/,/,/,/
COc1cc(/C=C/[N+](=O)[O-])ccc1O,-0.9,-11.6,72.5*,-2.3,4.0,-4.6
CCN(CC)S(=O)(=O)c1ccc(C(=O)Oc2coc(CSc3nc(C)cc(C)n3)cc2=O)cc1,12.2,3.2,6.7,-12.5,71.9*,-3.4
C#CCOCCOCCOCCNc1nc(N2CCN(C(=O)CCCCCCCCCCNC(=O)[C@H](CCCCN)n3cc(C[C@@H](C)CC)nn3)CC2)nc(N2CCN(C(=O)CCCCCCCCCCNC(=O)[C@H](CCCN=C(N)N)n3cc(C[C@@H](C)CC)nn3)CC2)n1,/,7.0,/,6.6,25.6*,/
COc1ccc(OC)c(-c2csc(NC(=O)Cc3ccc(F)cc3)n2)c1,7.9,-4.8,-6.5,-19.5,2.8,14.2
Cc1cccc(C(=O)NC(=S)NNC(=O)c2ccc(Cl)cc2)c1,1.3,-0.5,0.9,-1.6,75.3*,0.6
SMILES,RecA intein inh,SSB-PriA inh,BJeLR lethal,PrP 5UTR inh,PfHsp40 yeast,PrPC TRFRET
Cc1ccccc1CC1SC(=N)NC1=O (stereo not drawn),/,-3.5,/,/,/,/
O=C(c1ccc(CSc2nc3ccncc3[nH]2)cc1)N1CCCCCC1,-1.9,-3.7,3.2,-10.5,1.0,9.9
O=C(Nc1nnc(C2CCCO2)o1)C(c1ccccc1)c1ccccc1 (stereo not drawn),/,84.0*,/,/,/,/
CC(C)C1S/C(=N/N=C/c2ccco2)NC1=O (stereo not drawn),/,/,-4.2,-26.9,58.1*,1.4
CS(=O)(=O)c1ccc(CC(=O)Nc2nnc(-c3cc(Cl)sc3Cl)o2)cc1,/,+!,/,/,/,/
CS(=O)(=O)c1cccc2sc(N3CCN(C(=O)C4CCN(S(C)(=O)=O)CC4)CC3)nc12,/,-1.0,/,/,/,/
Cc1sc(NC(=O)c2ccc3ncsc3c2)c(C#N)c1C,/,-3.0,/,/,/,/
CC(C)=C1C(=O)NN(c2ccc(F)c(Cl)c2)C1=O,-1.9,-15.3,1.3,-17.8,-1.1,3.1
O=S(=O)(Nc1ccc(Cc2ccncc2)cc1)c1ccc(Br)s1,7.2,-13.4,5.0,-10.0,0.7,20.2
